In the library only some 0.71% were active in any assay of this set; here they are far more common.
TR SRC2 fluor cs: counter-screen for TRb-SRC2 inhibitors: fluorescence interference; TRb/SRC2 Texas Red total fluorescence interference; Potency, µM (top dose mostly 106 µM), for the others: at the highest dose fluorescence change, negative = quenching; actives 0.29% (n = 280,000); AID 1479; active = well fitted curve in either direction with a large enough effect; inconclusive = small, poorly fitted or top-dose-only effect; note: % is set by controls: 0 for no effect and ±100 for the full control effect
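Flags fluorescent or light-absorbing compounds by total fluorescence, S + 2P, at 555 nm excitation and 632 nm emission. Mixture: 20 nM Texas Red SRC2 peptide, 0.6 uM human TRb LBD, 1 uM T3, 5% DMSO; compound exposure 5 h at ambient temperature.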
TRb-SRC2 inh: TRbeta-SRC2 interaction inhibition | P10828 | TRbeta-SRC2 peptide binding, fluorescence polarization; receptor liganded with 1 µM T3 | Potency, µM (series often up to 106 µM), without a hit: at the highest dose activity change, negative = inhibition, hits mostly inhibitors | actives 0.065% (n = 280,000) | AID 1469;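 note: plate controls were bound peptide for no effect and peptide without receptor for full effect; nearly all actives have a fitted effect of over 50% in size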
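Compounds were added to 0.6 uM TRb ligand-binding domain and 20 nM Texas Red-labeled SRC2 peptide in Tris buffer containing 1 uM T3, incubated 5 hr at ambient temperature, then read by fluorescence polarization.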
RGS12 GoLoco inh: RGS12 GoLoco-Gai1 interaction inhibition | Gai1:RGS12 GoLoco peptide FP, rhodamine, 10 min | Potency, µM (highest dose often 61.6 µM), for inactives: top-dose activity, negative = inhibition, usual class: inhibitors | actives 0.44% (n = 230,000) | AID 880 | P63096; active = well fitted inhibition curve with a large enough effect, not every such curve was filed as active; inactive = no such curve, though single readings can be large or run the other way; note: % is set by controls: 0 for no effect and ±100 for the full control effect; nearly all actives have a fitted effect of over 30% in size
BLM inh: inhibitors of human Bloom syndrome helicase BLM. recombinant BLM DNA unwinding, fluorescence dequenching. Potency, µM (highest dose often 56.1 µM), without a hit: at the top dose activity change, negative = inhibition, usual class: inhibitors. actives 0.2% (n = 350,000);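 note: plate controls were vehicle for no effect and no enzyme for full effect; nearly all actives have a fitted effect of over 35% in size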
ERG Ets-DNA blk: blocks human ERG Ets domain binding to DNA | fluorescence polarization, His-ERG Ets domain / labelled DNA | actives 0.028% (n = 370,000) | Potency, µM (titrated, usually from 76.9 µM), without a hit: at the highest dose FP activity, negative = inhibition, most hits filed as inhibitors | P11308; active = well fitted inhibition curve with a large enough effect in the polarisation, with a control signal flat; inconclusive = small, poorly fitted or top-dose-only effect, or effect the other way, or a change in a side signal; inactive = no such curve, though single readings can be large or run the other way; the % refers to the polarisation;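 note: polarization taken with two DNA probes labelled with fluorescein and Texas red; % of control where 0% means no effect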
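His-tagged ERG Ets domain (1 uM in the protein solution; 300mM KCl, 50mM Tris-HCl, 1mM EDTA, 1mM DTT, pH 7.5) received compound, then a probe mix of 5 nM fluorescein-DNA and 100nM Texas-615-DNA. Fluorescence polarization was read for both dyes.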
RECQ1 inh-1: blocks DNA unwinding by human RECQ1; RECQ1 DNA unwinding, red fluorescence kinetic read; actives 0.54% (n = 240,000); P46063; Potency, µM (highest dose often 57.3 µM), inactives show at the top dose activity, negative = inhibition, hits mostly inhibitors;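 note: plate controls were vehicle for no effect and no enzyme for full effect; nearly all actives have a fitted effect of over 30% in size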
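50 nM RECQ1T1 preincubated 15 min with compound in Tris pH 8.0 buffer with MgCl2, DTT, Tween-20 and 2.5 ug/ml poly(dI-dC); started with 200 nM TAMRA/BHQ-2 forked duplex and 2 mM ATP. Unwinding read as fluorescence (525/598 nm), two reads 2 h apart.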
RECQ1 conf: confirmation of human RECQ1 helicase inhibitors | RECQ1 helicase DNA unwinding, fluorescence | Potency, µM (titrated, usually from 229 µM), without a hit: top-dose activity change, negative = inhibition, usual class: inhibitors | shares compounds with RECQ1 inh-1 | actives 28% (n = 610) | AID 2708; note: % is set by controls: 0 for no effect and ±100 for the full control effect; nearly all actives have a fitted effect of over 45% in size
ADP FP counter: counter-screen for RECQ1 inhibitors: ADP displacement. shares compounds with RECQ1 inh-1. ADP fluorescence polarization displacement counterscreen. Potency, µM (titrated, usually from 228 µM), for inactives: at the top dose activity change, negative = inhibition, usual class: inhibitors. actives 27% (n = 530); note: % is set by controls: 0 for no effect and ±100 for the full control effect; nearly all actives have a fitted effect of over 45% in size
RECQ1 inh-2: confirmation of human RECQ1 helicase inhibitors; recombinant RECQ1 DNA unwinding, red fluorescence; shares compounds with RECQ1 inh-1; AID 504841; Potency, µM (series often up to 119 µM), for inactives: top-dose activity, negative = inhibition, actives largely listed as inhibitors; actives 15% (n = 1,100); note: % is set by controls: 0 for no effect and ±100 for the full control effect; nearly all actives have a fitted effect of over 50% in size
* hit, by the source's call; ? = inconclusive; · = not tested or not shown; [ ] = another dose, or the depositor's remark. Unless noted, calls come from the whole dose curve; as a rule, active = well fitted curve in the direction sought with a large enough effect; inconclusive = small, poorly fitted or top-dose-only effect, or another doubt; inactive = no such curve, though single readings can be large; an effect the other way counts as inactive or inconclusive. Potency is the fitted concentration of half-maximal effect.

SMILES	TR SRC2 fluor cs	TRb-SRC2 inh	RGS12 GoLoco inh	BLM inh	ERG Ets-DNA blk	RECQ1 inh-1	RECQ1 inh-2	others
O=C(COC(=O)Cc1ccccc1F)Nc1cccc(S(=O)(=O)NC2=NCCCCC2)c1	-1%	1%	5%	-2%	-5%	1µM*	-4%	RECQ1 conf=13%[114 µM];ADP FP counter=9%[91.9 µM]
O=C(CCc1ccccc1)NC(=S)Nc1cc(C(F)(F)F)ccc1N1CCOCC1	1%	-5%	-2%	-11%	-3%	?	-9%
COc1cccc(S(=O)(=O)NCc2ccc(C(=O)Nc3ccc(C)cc3)cc2)c1	-1%	3%	-1%	-2%	-10%	6%	·
CC(C)=C(C#N)c1nc2ccccc2s1	?	?	17%	-2%	·	10µM*	-10%
CCOC(=O)C1=C(N)n2c(s/c(=C\c3ccco3)c2=O)=C(C(=O)OCC)C1c1ccco1 (configuration not stated)	-4%	-2%	111%	-11%	5%	?	?
Cc1cccc(CNc2ccnc(-c3ccc(N(C)C)cc3)n2)c1	-3%	-1%	-17%	-23%	·	-16%	·
Cc1ccc(C)c(-c2nc3ccc(N)cc3[nH]2)c1	-2%	4%	10%	-6%	-6%	?	·	RECQ1 conf=16%[114 µM];ADP FP counter=?
N#CC1=C(SCC(=O)c2cc3ccccc3oc2=O)NC(=O)C(C#N)C12CCCC2 (configuration not stated)	-5%	6%	61%	-16%	12%	?	-8%
O=c1c2ccccc2sn1-c1ccc(F)cc1	·	·	·	·	4%	·	·
O=C(O)CC(NC(=O)COc1ccc(Cl)cc1Cl)C(=O)O (configuration not stated)	1%	-6%	-10%	1%	-2%	15%	·	RECQ1 conf=15%;ADP FP counter=5%
CCC(=O)c1ccc(NC(C)=O)cc1O	-2%	1%	3%	-3%	2%	-7%	·
CCSc1ncc(Cl)c(C(=O)N(Cc2ccc(N(C)C)cc2)Cc2ccco2)n1	?	7%	·	-8%	6%	·	·
C[C@@H]1CC[C@@H]2C(=O)N3[C@@H](CC[C@@H](C)[C@@H]3c3ccc(-c4ccco4)cc3)C(=O)N2[C@H]1c1ccc(-c2ccco2)cc1	-10%[11.2 µM]	3%[11.2 µM]	·	-23%[12.4 µM]	·	?	·
CCOC(=O)Cc1csc(SCC(=O)Nc2sc3c(c2C(N)=O)CCC3)n1	-11%	-3%	56%	-21%	1%	?	?
CCSC[C@H](NC(=O)[C@H](C)N)C(=O)N[C@@H](CC(=O)O)C(=O)N[C@H](C(=O)N[C@@H](C)C(=O)N[C@H](C(=O)N[C@@H](CSCC)C(=O)N[C@H](C(=O)N[C@H](C(=O)N[C@@H](Cc1cnc[nH]1)C(=O)N[C@@H](CCCNC(=N)N)C(=O)N[C@@H](CC(C)C)C(=O)N[C@@H](C)C(=O)NCC(=O)N[C@@H](CC(C)C)C(=O)N[C@@H](CC(C)C)C(=O)N[C@@H](CO)C(=O)N[C@@H](CCCNC(=N)N)C(=O)N[C@@H](CO)C(=O)NCC(=O)NCC(=O)N[C@H](C(=O)N[C@H](C(=O)N[C@@H](CCCCN)C(=O)N[C@@H](CC(N)=O)C(=O)N[C@@H](CC(N)=O)C(=O)N[C@@H](Cc1ccccc1)C(=O)N[C@H](C(=O)N1CCC[C@H]1C(=O)N[C@H](C(=O)N[C@@H](CC(N)=O)C(=O)N[C@H](C(=O)NCC(=O)N[C@@H](CO)C(=O)N[C@@H](CCCCN)C(=O)N[C@@H](C)C(=O)N[C@@H](Cc1ccccc1)C(N)=O)C(C)C)[C@@H](C)O)C(C)C)C(C)C)C(C)C)[C@@H](C)O)C(C)C)[C@@H](C)O)[C@@H](C)O	-1%	0%	·	1%	·	-10%	·
Cc1ccc(/C=C/C(=O)NCc2ccccn2)o1	2%	-11%	-8%	?	-4%	?	18µM*
CCN(CC)C(=O)CC(c1ccc(OC)cc1)c1c(OC)cc(OC)c2c(-c3ccccc3)cc(=O)oc12 (configuration not stated)	0%	4%	·	-27%	·	20µM*	?
CCCC[C@]12Cc3cc(OC)c(OC)cc3C(O1)C1=C(O2)C(=O)c2ccccc2C1=O	·	·	·	-13%[12.4 µM]	·	·	·
CCCCCCCC/C=C\CCCCCCCC(=O)N(CCO)CCO	0%	6%	-3%	·	·	-11%	·
